PubChem BioAssay
Results with a measured potency or affinity are listed apart. Activity calls are given as the source filed them. No rule for the calls is given here.

test: A549 cell cytotoxicity, dose response, cytotoxicity control, plate reader, cherry-pick, antagonist series (AID 743412); details: series mostly up to 26 µM; activity change, negative = cytotoxicity: at the top concentration;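 also: 0% = neutral control wells and -100% = positive control wells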

Structure (SMILES) | activity change, negative = cytotoxicity
COc1ccc(-c2cc(C(=O)N3CCCC3)no2)cc1 | 12.5% (inactive)
Cc1cc(C(=O)CSc2nnc(N)s2)c(C)n1Cc1cccs1 | 11.1% (inactive)
Cc1ccc(-c2nc(-c3ccccn3)no2)cc1[N+](=O)[O-] | 4.79% (inactive)
CCOC(=O)c1cn2nc(N3CCCCC3)ccc2n1 | 3.82% (inactive)
COc1cc(SC)ccc1C(=O)Nc1ccc(Cl)cn1 | -13.4% (inactive)
Cc1cnc(NC(=O)c2ccc(OCC3CCCO3)cc2)s1 (stereo not given) | 14.3% (inactive)
COc1ccc(-c2nc(-c3cccs3)no2)cc1 | -22.1% (inactive)
CN(c1ccccc1)S(=O)(=O)c1cccc(NC(=O)c2cc(=O)c3ccccc3o2)c1 | -15.8% (inactive)
Cc1ccc2nc(-c3ccc(NC(=O)COC(=O)c4ccco4)cc3)sc2c1 | 35.4% (inactive)
O=C(CN1C(=O)c2ccccc2S1(=O)=O)c1ccccc1F | 1.22% (inactive)
OC1CCC(Nc2ccn3nc(-c4cccc(OCc5ccccc5)c4)cc3n2)CC1 (stereo not given) | -13.1% (inactive)
Cc1ccnc(NC(=O)c2cccc(S(=O)(=O)N3CCN(c4ccccc4)CC3)c2)c1 | -2.83% (inactive)
CSc1ccc(NC(=O)Nc2cc(C)ccn2)cc1 | 6.17% (inactive)
O=C(O)c1ccc(N/N=C/c2ccc(OC(=O)c3cccc(Cl)c3)cc2)cc1 | 10.4% (inactive)
Cc1ccc(C(=O)Nc2ccc3c(c2)OCCO3)c(Cl)c1 | 25.3% (inactive)
Cc1ccc(-c2nc(-c3ccncc3)no2)c(Cl)c1 | -10.7% (inactive)
O=C(CN1CCOc2ccccc21)NCc1ccc(F)cc1 | -3.92% (inactive)
Cc1cccc(-n2ncc3c(N(C)C4CCCCC4)ncnc32)c1 | 41.8% (inactive)
Cc1ccc(C(=O)CN2C(=O)c3ccccc3S2(=O)=O)cc1 | 4.66% (inactive)
Cc1cc(C(=O)COC(=O)c2cccn2C)c(C)n1Cc1ccco1 | 32.2% (inactive)

Structure (SMILES) | activity change, negative = cytotoxicity
Cc1ccc(NC(=O)c2cnn(-c3ccccc3)c2C)cc1C | 7.06% (inactive)
COCCn1c(C)cc(C(=O)CSc2nnnn2C2CCCC2)c1C | -4.87% (inactive)
Cn1cccc1C(=O)OCC(=O)Nc1ccc2c(c1)OCCO2 | 12.6% (inactive)
O=C(c1cc(-c2ccc(Cl)cc2Cl)on1)N1CCOCC1 | -6.81% (inactive)
CCCCCc1ccc(-c2ccc(C(=O)O)cc2)nc1 | 1.26% (inactive)
COc1cc(NC(=O)c2cccc3c(-c4cnn(C)c4)coc23)cc(OC)c1OC | 8.4% (inactive)
Clc1ccc(-n2ncc3c(N4CCCC4)ncnc32)cc1 | -2.92% (inactive)
C=CCNC(=O)c1c(Cl)nc(C)c([N+](=O)[O-])c1C | -3.38% (inactive)
CC(C)(C)c1ccc(C(=O)NCCOc2ccccc2F)cc1 | 7.43% (inactive)
CSc1nc2ccc(NC(=O)c3ccccn3)cc2s1 | -1.71% (inactive)
O=C(c1cc(-c2ccc(Cl)cc2Cl)on1)N1CCCC1 | -5.78% (inactive)
FC(F)(F)c1cccc(CC2CN(Cc3ccccc3)Cc3ccccc3N2c2cc(Cl)cc(Cl)c2)c1 (stereo not given) | 6.54% (inactive)
Cc1c(C)c2ccc(OCC(=O)Nc3nccs3)cc2oc1=O | 7.2% (inactive)
Cc1cc(C(=O)COC(=O)c2ccccc2O)c(C)n1CC1CCCO1 (stereo not given) | -7.7% (inactive)
Cc1cc(C(=O)Nc2ccc(N3CCCCC3)cc2)no1 | 26.5% (inactive)
COc1ccc(OCC(=O)Nc2nccs2)cc1 | 8.16% (inactive)
COc1cc(SC)ccc1C(=O)Nc1ncc(C)s1 | 2.28% (inactive)
Cc1c(NC(=O)c2ccc(-c3ccccc3)cc2)cccc1C(=O)O | -0.15% (inactive)
Cc1ccc(-c2nnc(-c3ccccc3Br)o2)cc1 | -15.7% (inactive)
CCn1c(C)cc(C(=O)CN2C(=O)c3ccccc3S2(=O)=O)c1C | 7.37% (inactive)
